From PubChem BioAssay (Tox21)
Inconclusive results are not listed. Activity calls are given as the source filed them. Unless noted, the call rests on the fitted dose curve; in most records, active means well fitted curve in the direction sought with a large enough effect in the repeat runs; inconclusive means weak or mixed curves; inactive means no such curve, though single readings can be large; an effect the other way counts as inactive or inconclusive.

What was measured:
[1] = qHTS assay to identify small molecule antagonists of the estrogen related receptor (ERR) signaling pathway from Tox21 library - cell viability counter screen (AID 1224834); further: nearly all actives have a fitted effect of over 30% in size
Outline: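 ERR reporter cells were plated 6 h before compound addition, then exposed to test compounds in DMSO for 17.5 h at 37 C. Viability was read as CellTiter-Fluor fluorescence after a 30-minute incubation at 37 C.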

[2] = molecular target: Luciferin 4-monooxygenase (Photinus pyralis) (UniProt P08659); assay: qHTS assay to identify small molecule inhibitors of firefly luciferase (AID 1224835); further: nearly all actives have a fitted effect of over 25% in size
Outline: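 Inhibition of purified Photinus luciferase is measured by luminescence. Substrate levels (D-luciferin, ATP) sit at their KM values. Each compound is tested in a concentration series.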

[3] = qHTS assay to identify small molecule agonists of the constitutive androstane receptor (CAR) signaling pathway - cell viability counter screen (AID 1224836); further: nearly all actives have a fitted effect of over 45% in size
Outline: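 Counter screen multiplexed with the CAR reporter readout: HepG2 cells co-transfected with hCAR and the CYP2B6-2.2kb construct receive a 15-concentration compound series and 0.75 uM PK11195 (final), then CellTiter-Fluor fluorescence is read after 23 h.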

[4] = qHTS assay to identify small molecule antagonists of the constitutive androstane receptor (CAR) signaling pathway - cell viability counter screen (AID 1224837); further: nearly all actives have a fitted effect of over 45% in size
Outline: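 HepG2 cells stably expressing hCAR and a CYP2B6-2.2kb reporter were plated and pre-incubated 4 hr at 37 C/5% CO2, then given compounds at 15 concentrations plus 50 nM CITCO (final). After 23 hr, viability was read by CellTiter-Fluor fluorescence.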

[5] = qHTS assay to identify small molecule antagonists of the estrogen related receptor signaling pathway with the pleiotropic PPARgamma coactivator (PGC) from Tox21 10K library - cell viability counter screen (AID 1224840; active means well fitted cell-killing curve with a large enough effect in the repeat runs, not every such curve was filed as active; further: nearly all actives have a fitted effect of over 40% in size)
Outline: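 PGC/ERR cells were seeded at 2,000 cells/well and left 6 hours at 37 C/5% CO2 before pin-tool addition of compounds in DMSO. After 17.5 hours at 37 C, CellTiter-Fluor was added and fluorescence read 30 minutes later.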

[6] = molecular target: Thyrotropin receptor (Homo sapiens) (UniProt P16473); assay: qHTS assay to identify small molecule agonists of the thyroid stimulating hormone receptor (TSHR) signaling pathway (AID 1224843; calls by dose curve; further: nearly all actives have a fitted effect of over 45% in size)
Outline: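 HEK293 cells stably bearing the thyrotropin receptor were plated at 800 cells/well and challenged with compound (30 min, RT). Accumulated cAMP was quantified via cAMP-d2 competing for cryptate-tagged antibody.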

[7] = qHTS assay to identify small molecule agonists of the hypoxia (HIF-1) signaling pathway - cell viability counter screen (AID 1224844; calls by dose curve; further: nearly all actives have a fitted effect of over 50% in size)
Outline: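 HRE-bla ME-180 cells in medium with 0.5% dialyzed FBS were preincubated 5 hrs at 37C, exposed to compounds for 17 hrs, then viability was read as CellTiter-Glo luminescence after 30 min at room temperature, in the reporter wells.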

[8] = qHTS assay to identify small molecule agonists of H2AX - cell viability counter screen (AID 1224847; calls by dose curve; further: top concentration of the series differs between compounds; nearly all actives have a fitted effect of over 30% in size)
Outline: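 We seed wild-type CHO-K1 cells overnight, treat them for 3 hr at 37C with compounds in 15-concentration series, and quantify remaining viability by CellTiter-Glo luminescence.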

[9] = qHTS RealTime-Glo MT Cell Viability Assay in HepG2 cells - 24 hour (AID 1224867); further: nearly all actives have a fitted effect of over 50% in size
Outline: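 Tox21 10K library screened in qHTS format on HepG2 cells carrying RealTime-Glo reagents. Compounds were added after a 5 h preincubation, and the luminescent signal from continuous culture was measured repeatedly during 40 h treatment.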

[10] = qHTS RealTime-Glo MT Cell Viability Assay in HEK293 cells - 32 hour (AID 1224868); further: top concentration of the series differs between compounds; nearly all actives have a fitted effect of over 50% in size
Outline: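 Luminescence generated by NanoLuc from substrate produced by living HEK293 cells served as the viability signal. Each value reflects the reading at its stated time point during continuous 40 h compound exposure at 37 C.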

[11] = A CellTox Green Cytotoxicity Assay to monitor cytotoxicity in HEK293 cells - 0 hour (AID 1224869); further: nearly all actives have a fitted effect of over 50% in size
Outline: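 HEK293 cells premixed with CellTox Green dye were seeded at 600 cells/well and left 5 h at 37 C/5% CO2 before pin transfer of 23 nL compound in DMSO. Fluorescence from dye bound to dead-cell DNA was read during 40 h treatment.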

[12] = qHTS RealTime-Glo MT Cell Viability Assay in HepG2 cells - 40 hour (AID 1224870); further: nearly all actives have a fitted effect of over 50% in size
Outline: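 Real-time viability: cells seeded at 600 per well together with NanoLuc and cell-permeant prosubstrate, compounds added after 5 h incubation. Luminescence tracked at 0, 8, 16, 24, 32 and 40 h of exposure.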

[13] = molecular target: Nuclear receptor subfamily 1 group I member 3 (Homo sapiens) (UniProt Q14994); assay: qHTS assay to identify small molecule antagonists of the constitutive androstane receptor (CAR) signaling pathway (AID 1224838); further: nearly all actives have a fitted effect of over 40% in size
Outline: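 HepG2 cells stably co-transfected with hCAR and a CYP2B6-2.2kb luciferase reporter were seeded 4 h before compound addition at 15 concentrations. Cells were stimulated with 50 nM CITCO (final) for 24 h at 37 C; luciferase luminescence was then read.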

[14] = molecular target: Nuclear receptor subfamily 1 group I member 3 (Homo sapiens) (UniProt Q14994); assay: qHTS assay to identify small molecule agonists of the constitutive androstane receptor (CAR) signaling pathway (AID 1224839); further: nearly all actives have a fitted effect of over 15% in size
Outline: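 A 15-concentration quantitative screen uses HepG2 cells co-transfected stably with human CAR and CYP2B6-2.2kb reporter. Treatment lasts 24 h with 0.75 uM PK11195 final present; ONE-Glo luminescence is the signal.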

[15] = qHTS assay to identify small molecule agonists of H2AX (AID 1224845; active means well fitted activation curve with a large enough effect in the signal ratio in the repeat runs, not every such curve was filed as active; the % refers to the signal ratio)
Outline: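 Phospho-H2AX Ser139 measured by HTRF (ex 320 nm; em 665 and 620 nm) after 24 hr antibody incubation. Compounds, 15 concentrations, 0.76% DMSO, were applied to CHO-K1 cells for 3hr at 37C before lysis.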

[16] = qHTS assay to identify small molecule agonists of the hypoxia (HIF-1) signaling pathway (AID 1224846; active means well fitted activation curve with a large enough effect in the signal ratio in the repeat runs, not every such curve was filed as active; the % refers to the signal ratio)
Outline: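 HRE-bla ME-180 cells (beta-lactamase reporter under hypoxia response element) were plated at 2,000 cells/well in medium with 0.5% dialyzed FBS, rested 5 hrs, then given compounds in DMSO for 17 hrs at 37C, 5% CO2. Reporter induction was read with CCF4-AM FRET substrate.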

[17] = qHTS assay to identify small molecule antagonists of the estrogen related receptor signaling pathway with the pleiotropic PPARgamma coactivator (PGC) from Tox21 10K library (AID 1224841; call rule not given here)
Outline: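 PGC/ERR reporter cells were seeded at 2,000 cells/well and held 6 hours at 37 C/5% CO2 before pin-tool addition of compounds in DMSO. After 18 hours at 37 C, One-Glo was added and luminescence read after 30 minutes at room temperature.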

[18] = qHTS assay to identify small molecule agonists of the estrogen related receptor signaling pathway with the pleiotropic PPARgamma coactivator (PGC) from Tox21 10K library (AID 1224842); further: nearly all actives have a fitted effect of over 15% in size
Outline: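 Luminescence from One-Glo (30 min, room temperature) measured after PGC/ERR cells had 18 h at 37 C with pinned compound (23 nL in DMSO). Cells had been seeded at 2,000 per well and pre-incubated 6 h.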

[19] = qHTS assay to identify small molecule antagonists of the estrogen related receptor (ERR) signaling pathway from Tox21 library (AID 1224848); further: nearly all actives have a fitted effect of over 50% in size
Outline: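 Reading was by luminescence 30 min after ONE-Glo addition. Before that, ERR cells at 2,000 per well had rested 6 h at 37 C/5% CO2 and then received pin-tooled compounds in DMSO for 18 h at 37 C.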

[20] = qHTS assay to identify small molecule agonists of the estrogen related receptor (ERR) signaling pathway from Tox21 library (AID 1224849; calls by dose curve; further: nearly all actives have a fitted effect of over 15% in size); conditions: ERR reporter cell line, ONE-Glo luciferase, 18 h; at 92.4 µM (top of the series) unless noted
Outline: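 ERR reporter cell line (NTP) seeded, rested 6 h at 37 C/5% CO2, then pinned with Tox21 compounds in DMSO. After 18 h at 37 C, ONE-Glo luciferase luminescence was read following 30 min at room temperature.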
On the % scale 0 is the no-effect control and ±100 the full control effect.

Chain of Thyrotropin receptor (Homo sapiens) (P16473 whole entry, looked up): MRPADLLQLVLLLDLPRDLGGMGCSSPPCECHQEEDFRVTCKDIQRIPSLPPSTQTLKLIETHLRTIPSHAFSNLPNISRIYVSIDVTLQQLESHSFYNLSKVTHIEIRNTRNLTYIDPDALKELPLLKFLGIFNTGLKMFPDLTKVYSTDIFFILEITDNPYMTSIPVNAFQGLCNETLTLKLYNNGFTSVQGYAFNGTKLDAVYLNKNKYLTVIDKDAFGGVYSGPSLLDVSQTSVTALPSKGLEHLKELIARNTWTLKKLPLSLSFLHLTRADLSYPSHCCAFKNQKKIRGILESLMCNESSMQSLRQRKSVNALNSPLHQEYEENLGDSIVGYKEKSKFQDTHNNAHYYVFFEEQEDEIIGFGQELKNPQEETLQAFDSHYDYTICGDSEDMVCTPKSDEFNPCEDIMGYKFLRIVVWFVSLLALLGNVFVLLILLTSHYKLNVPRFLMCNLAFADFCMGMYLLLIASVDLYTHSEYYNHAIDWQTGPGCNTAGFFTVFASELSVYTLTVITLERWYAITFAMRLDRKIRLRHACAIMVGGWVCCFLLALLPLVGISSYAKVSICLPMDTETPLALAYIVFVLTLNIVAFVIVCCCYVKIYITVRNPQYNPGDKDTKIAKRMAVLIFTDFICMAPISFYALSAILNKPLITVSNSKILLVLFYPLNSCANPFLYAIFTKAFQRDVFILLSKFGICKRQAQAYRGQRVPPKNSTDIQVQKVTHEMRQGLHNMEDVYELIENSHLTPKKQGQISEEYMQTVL
Chain of Luciferin 4-monooxygenase (Photinus pyralis) (P08659 whole entry, looked up): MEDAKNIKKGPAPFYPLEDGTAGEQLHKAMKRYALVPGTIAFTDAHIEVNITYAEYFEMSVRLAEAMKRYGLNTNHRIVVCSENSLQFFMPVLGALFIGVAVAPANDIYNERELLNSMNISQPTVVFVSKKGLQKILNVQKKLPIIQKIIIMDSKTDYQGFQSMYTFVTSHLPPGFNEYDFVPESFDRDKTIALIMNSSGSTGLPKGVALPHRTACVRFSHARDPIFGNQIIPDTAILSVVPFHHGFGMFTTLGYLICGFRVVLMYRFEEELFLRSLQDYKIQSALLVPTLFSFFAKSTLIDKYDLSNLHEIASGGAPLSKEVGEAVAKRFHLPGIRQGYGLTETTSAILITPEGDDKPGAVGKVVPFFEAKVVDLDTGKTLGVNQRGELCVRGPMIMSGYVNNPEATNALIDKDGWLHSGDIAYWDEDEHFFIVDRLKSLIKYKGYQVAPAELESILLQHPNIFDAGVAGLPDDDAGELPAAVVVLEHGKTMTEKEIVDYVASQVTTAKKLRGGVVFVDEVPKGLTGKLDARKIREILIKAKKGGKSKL
Chain of Nuclear receptor subfamily 1 group I member 3 (Homo sapiens) (Q14994 whole entry, looked up): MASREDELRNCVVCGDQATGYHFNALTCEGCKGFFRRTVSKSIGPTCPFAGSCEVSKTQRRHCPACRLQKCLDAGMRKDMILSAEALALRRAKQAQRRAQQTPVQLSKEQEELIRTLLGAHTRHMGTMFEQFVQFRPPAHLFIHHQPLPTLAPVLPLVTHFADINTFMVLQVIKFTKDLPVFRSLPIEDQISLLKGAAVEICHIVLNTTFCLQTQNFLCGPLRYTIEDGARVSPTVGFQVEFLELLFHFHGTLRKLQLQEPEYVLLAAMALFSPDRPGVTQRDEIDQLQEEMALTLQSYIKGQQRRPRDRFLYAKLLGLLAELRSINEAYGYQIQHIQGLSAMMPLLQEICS

CCCCCCCCCCCCCCC1CO1 (stereo unspecified)
inactive: Potency [1] | Potency [2] | Potency [3] | Potency [4] | Potency [5] | Potency [6] | Potency [7] | Potency [8] | Potency [9] | Potency [10] | Potency [11] | Potency [12]

CC(C)CCCC(C)CCO (stereo unspecified)
inactive: Potency [1] | Potency [2] | Potency [4] | Potency [13] | Potency [14] | Potency [6] | Potency [15] | outcome [16] | Potency [9] | Potency [10] | Potency [11] | Potency [12]

CC1=CC(=O)/C(=C(/C)O)C(=O)O1
inactive: Potency [1] | Potency [2] | Potency [4] | Potency [13] | Potency [14] | Potency [6] | Potency [7] | Potency [15] | outcome [16] | Potency [8] | Potency [9] | Potency [10] | Potency [11] | Potency [12]

O=C(Cl)c1ccc([N+](=O)[O-])cc1
inactive: Potency [1] | Potency [2] | Potency [3] | Potency [4] | Potency [5] | Potency [6] | Potency [7] | Potency [8] | Potency [9] | Potency [10] | Potency [11] | Potency [12]

CCCCCCCCCCCCCCCCCBr
inactive: viability change, negative = cytotoxic [1] -2.8% [at 19 µM] | activity change, negative = inhibition [2] 3.44% [at 23.6 µM] | viability change, negative = cytotoxic [3] -1.41% [at 19 µM] | activity change, negative = cytotoxicity [4] 0.897% [at 19 µM] | viability change, negative = cytotoxic [5] 2.64% [at 19 µM] | activity change, negative = cytotoxicity [7] 2.27% [at 15.8 µM] | activation (H2AX phosphorylation) [15] -1.13% [at 31.6 µM] | activity change, negative = cytotoxicity [8] 1.9% [at 31.6 µM] | activity change, negative = cytotoxicity [9] 0.544% [at 15.8 µM] | activity change, negative = cytotoxic [10] 6.52% [at 15.8 µM] | cytotoxicity [11] -0.244% [at 15.8 µM] | activity change, negative = cytotoxic [12] 11.3% [at 15.8 µM]

CC[C@@H]1C[C@H](N(Cc2cc(C(F)(F)F)cc(C(F)(F)F)c2)C(C)=O)c2cc(C(F)(F)F)ccc2N1C(=O)OC(C)C
inactive: Potency [1] | Potency [2] | Potency [4] | Potency [13] | Potency [14] | Potency [5] | Potency [15] | outcome [16] | Potency [8] | Potency [9] | Potency [11] | Potency [12]

CC(C)c1cccc(C(C)C)c1NC(=O)NS(=O)(=O)c1cc(C(C)(C)O)co1
inactive: Potency [1] | Potency [2] | Potency [3] | Potency [4] | Potency [5] | Potency [6] | Potency [7] | outcome [16] | Potency [9] | Potency [10] | Potency [11] | Potency [12]

SC1CCCC1
inactive: Potency [1] | Potency [2] | Potency [3] | Potency [4] | Potency [5] | Potency [6] | Potency [7] | Potency [15] | outcome [16] | Potency [9] | Potency [10] | Potency [11] | Potency [12]

OCC1CC2CC1C1CCC(CO)C21 (stereo unspecified)
inactive: Potency [1] | Potency [2] | Potency [4] | Potency [13] | Potency [14] | Potency [5] | Potency [17] | Potency [18] | Potency [6] | Potency [15] | Potency [8] | Potency [19] | activity change, positive = activation [20] -2.51% | Potency [9] | Potency [10] | Potency [11] | Potency [12]
